The values below come from PubChem BioAssay AID504847 (National Center for Advancing Translational Sciences (NCATS), 2011).

Among all 400,000 compounds or so, about 3,700 (0.93%) were called active. Another 3% or so got no clear call; they are omitted. Only a selection was taken, and actives are over-represented in it overall. A number with no mark means an inactive call. The call rests on the fitted dose curve; in most records, active means well fitted inhibition curve with a large enough effect; inconclusive means small, poorly fitted or top-dose-only effect, or another doubt; inactive means no such curve, though single readings can be large or run the other way.
On the % scale 0 is the no-effect control and ±100 the full control effect; potency means the concentration at half of the fitted maximal effect.

Sequence of Vitamin D3 receptor (Homo sapiens) (P11473 whole entry, looked up): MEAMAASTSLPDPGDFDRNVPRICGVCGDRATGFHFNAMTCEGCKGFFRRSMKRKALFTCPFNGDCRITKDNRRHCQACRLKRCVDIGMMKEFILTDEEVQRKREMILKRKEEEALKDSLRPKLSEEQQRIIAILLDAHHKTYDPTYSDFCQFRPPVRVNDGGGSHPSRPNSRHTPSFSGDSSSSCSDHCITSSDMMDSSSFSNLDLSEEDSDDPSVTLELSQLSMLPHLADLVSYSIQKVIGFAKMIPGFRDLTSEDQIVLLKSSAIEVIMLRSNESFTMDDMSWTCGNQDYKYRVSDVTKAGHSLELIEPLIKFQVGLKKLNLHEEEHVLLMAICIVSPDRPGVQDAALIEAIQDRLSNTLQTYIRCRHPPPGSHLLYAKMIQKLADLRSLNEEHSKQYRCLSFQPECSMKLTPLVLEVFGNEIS

For the experiment, the target named is Vitamin D3 receptor (Homo sapiens) (UniProt P11473). Put plainly: Inhibitors of the vitamin D receptor (VDR): qHTS. To be noted: VDR-SRC2-3 peptide fluorescence polarization, 2 h; max response, negative = inhibition: hits give low values. A digest of the protocol:
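Signal is fluorescence polarization, reporting how far test compounds block the interaction of VDR with the SRC2-3 coregulator peptide after a 2 h room-temperature incubation.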
In general terms: qHTS replaces the single test concentration by a dilution series.
`O=C(Nc1cccc(Cl)c1)c1csnn1`: the max response, negative = inhibition is -5.14%.
Same read-out and setting: the value for `CCOC(=O)c1ccc(NC(=O)c2c(NCc3cccs3)sc3c2CCCC3)cc1` was -5.89%.
`C=CC(C1=CC(=O)C=CC1=O)c1ccc(O)cc1` (centres undefined): the Potency was 39.8 µM (active).
In the case of `O=C(COC(=O)Cc1ccc(F)cc1)Nc1cc(S(=O)(=O)N2CCOCC2)ccc1N1CCCC1`, the max response, negative = inhibition was 2.6%.
The same measure, in the same setting: for `COc1cc(C(=O)N2CCN(c3ccc(Nc4ccc(C)cc4)nn3)CC2)cc(OC)c1OC` the value was 13.1%; for `CCOc1cc(C(=S)N2CCOCC2)ccc1OS(=O)(=O)c1ccc(Br)cc1`, -11.5%; for `CCOC(=O)c1c(C)[nH]c(CCC(=O)Nc2ccc(OC)c(OC)c2)c1C`, -6.79%.
`C=C1C(=CC=C2CCC[C@@]3(C)[C@@H]2CC[C@H]3[C@H](C)CCCC(C)C)C[C@@H](O)C[C@@H]1O`: the max response, negative = inhibition was 8.33%.
Consider `CCc1ccccc1NC(=O)c1sc2nc3c(cc2c1N)CN(Cc1ccccc1)CC3`, for which the max response, negative = inhibition is -9.37%.
On the same count and under the same terms, the value for `COc1ccc2c(c1)C=C(C(=O)NCc1cc(Br)ccc1OC)CO2` was 8.92%.
Take `CCOC(=O)C1(CCOC)CCN(Cc2cc3ccccc3s2)CC1`: the Potency was 44.7 µM (active).
As for `Oc1c(C(c2ccccc2Cl)N2CCOCC2)sc2nc(-c3ccco3)nn12` (centres undefined), the max response, negative = inhibition is 10.6%.
On the same count and under the same terms, for `COCCNC(=O)c1ccc2c(c1)N(Cc1cccc(Cl)c1)C(=O)c1ccccc1S2(=O)=O` the value was 5.24%.
On the same count and under the same terms, for `O=C(CSc1nc(-c2cccc(F)c2)[nH]c1-c1ccccc1)Nc1ccc2c(c1)OCO2` the value was -7.99%; for `CC(=O)NCC(O)c1ccc([N+](=O)[O-])cc1` (centres undefined), -16.9%.
`CCOC(=O)c1sc(NC(=O)CSc2nc(C)cc(C(F)(F)F)n2)c(C#N)c1C`: the Potency is 28.2 µM (active).
In the case of `O=C(O)c1ccc2c(c1)C(=O)N(c1ccc(/C=C/C(=O)c3ccccc3)cc1)C2=O`, the Potency was 20 µM (active).
For `COc1ccc(CCNC(=O)CCCCn2c(=O)c3ccccc3n(Cc3ccccc3C)c2=O)cc1OC`, the max response, negative = inhibition was 7.91%.
On the same count and under the same terms, the value for `Cc1cccc(C(=O)Nc2ccc(C(=O)/C=C/c3cccs3)cc2)c1` was 5.44%.
Take `COc1ccc(CCNC(=O)CCCn2c(=O)c3ccccc3n(Cc3ccc(C)cc3)c2=O)cc1OC`: the max response, negative = inhibition was -9.82%.
The same measure, in the same setting: for `CC1CCN(C(=S)c2cccc([N+](=O)[O-])c2)CC1` the value was 9.7%; for `CC(C)c1ccc2oc(-c3cc(NC(=O)c4cccs4)ccc3Cl)nc2c1`, 15%; for `Cc1ccc(NC(=O)CSc2nc3c([nH]c4ccccc43)c(=O)n2-c2ccccc2)c(C)c1`, 3.26%.
On to `OCCN1CCN(CC/C=C2\c3ccccc3Sc3ccc(C(F)(F)F)cc32)CC1`, for which the max response, negative = inhibition is -15.9%.
`N#Cc1c(-c2ccccc2)nc(SCc2cccc(C(F)(F)F)c2)[nH]c1=O`: the Potency was 79.4 µM (active).
Take `COc1ccc(-c2onc(C)c2C)cc1S(=O)(=O)NCC1CCN(Cc2cccc(F)c2)CC1`: the max response, negative = inhibition was -0.795%.
As for `CC(C)Oc1ccc(CC(=O)NNC(=S)Nc2ccc(Br)cc2)cc1`, the Potency was 70.8 µM (active).
Regarding `Cn1c(=O)[nH]c(=O)c2c1[nH]c(=S)n2Cc1ccccc1`, the Potency is 89.1 µM (active).
As for `O=S(=O)(O)c1cc2onnc2c2ccccc12`, the Potency is 17.8 µM (active).
In the case of `COc1cc(/C=C2/C(=O)ON=C2C)ccc1OCc1cccc(F)c1`, the Potency is 25.1 µM (active).
On to `CCC(C)NC(=O)Cn1c(=O)n(-c2ccc(Cl)cc2)c(=O)c2c3c(sc21)CCCC3` (centres undefined), for which the max response, negative = inhibition was 7.47%.
On the same count and under the same terms, for `CC1CC(C)CN(c2oc(-c3ccc(OCc4ccc(Cl)cc4)cc3)nc2C#N)C1` (centres undefined) the value was -6.19%; for `CCn1cc(CCC(=O)NCc2ccc(F)cc2)c2ccccc21`, -3.64%.
As for `Cc1ccc(CS(=O)(=O)c2ncc(Cl)c(C(=O)Nc3nnc(C)s3)n2)cc1`, the Potency was 25.1 µM (active).
Turning to `CCn1c(CNC(=O)c2ccc(OC)c(OC)c2)nnc1SCC(=O)Nc1ccccc1`, the max response, negative = inhibition is 2.26%.
Still for that read-out and setting: for `CC1(C)CCc2cc(S(=O)(=O)N3CCN(c4nc(-c5cccs5)nc5ccccc45)CC3)ccc2O1` the value was -7.78%.
For the compound `COc1ccc(NC(=O)C2CCCN(S(=O)(=O)c3cccc4nonc34)C2)cc1Cl` (centres undefined), the max response, negative = inhibition was -11.1%.
Still for that read-out and setting: the value for `COc1ccc(Cn2ccn(Cc3cccc(OC)c3)c(=O)c2=O)cc1` was 6.97%; that for `CC1CCN(C(=O)c2ccc3c(c2)NC(=O)CN3)CC1` was 8.33%.
The same measure, in the same setting: the value for `CCOC(=O)c1c(S(=O)(=O)N2CCCC(C(=O)NCc3cccc(C)c3)C2)c(C)n(C)c1C` (centres undefined) was 14.2%; that for `O=C(Nc1cccc([N+](=O)[O-])c1)N1CCc2ccccc2C1` was 5.4%.
Same read-out and setting: the value for `O=c1n(Cc2cccc(C(F)(F)F)c2)c2ccccc2c2nc(-c3ccccc3)nn12` was -21.7%.
As for `O=C(NCc1ccccc1)c1ccc2c(c1)nc1n2CCCCC1`, the max response, negative = inhibition was 12.2%.
As to `O=c1c(O)c(Br)ccc2c(Br)c(O)c(O)c(O)c12`, the Potency is 7.94 µM (active).
`Cc1ccc(N2CC(c3nnc(Cc4ccccc4Cl)o3)CC2=O)cc1` (centres undefined): the max response, negative = inhibition was 0.444%.
As to `Cc1ccc(-n2cnc3cc(C(=O)NCCC4=CCCCC4)ccc32)cc1Cl`, the max response, negative = inhibition was -3.42%.
Consider `Cc1cn([C@H]2CC(F)[C@@H](CO)O2)c(=O)[nH]c1=O` (some centres undefined), for which the max response, negative = inhibition was -2.1%.
Same read-out and setting: for `O=c1cnc2cnc(Nc3ccccc3)nc2n1Cc1ccc(F)cc1` the value was -4.57%; for `Cc1ccc(-c2nc3ccccn3c2Nc2ccc(F)cc2)o1`, -13.1%.
Take `Cc1cccc(OCCCC(=O)Nc2sc3c(c2C(N)=O)CCC(C)C3)c1` (centres undefined): the max response, negative = inhibition is 0.722%.
In the case of `COc1cc(/C=N/O)cc(Br)c1OCc1cccc(Cl)c1`, the max response, negative = inhibition is 4.44%.
Same read-out and setting: the value for `Cc1ccc(C(=O)Nc2nc(-c3ccccc3)ns2)cc1` was 2.63%; that for `N#Cc1c(N)sc2c1CCN(C(=O)OCc1ccccc1)C2` was -3.82%; that for `Cc1nc2ccccn2c(=O)c1NC(=O)c1c(F)cccc1F` was 13.4%.
